Experiment [1] has as its target Paired box protein Pax-6 (Homo sapiens) (UniProt P26367). The experiment can be described thus: ATG_Pax6_CIS: Attagene CIS-FACTORIAL HepG2 Assay for human Paired Box 6 (PAX6) (AID 2282956). As to conditions: HepG2 CIS-FACTORIAL PAX6 reporter transcription, RNA readout; actives raise or lower the signal. Summed up:
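After twenty-four hours of chemical exposure, transfected HepG2 cells are harvested for RNA. Cis-promoter reporter transcripts are amplified, fluorescently labelled and sized by capillary electrophoresis, with gain and loss of signal scored against DMSO.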

A short description of experiment [2]: ATG_PXRE_CIS: Attagene CIS-FACTORIAL HepG2 Assay for human Pregnane X Receptor Element (PXRE) (AID 2282957). As to conditions: HepG2 Attagene CIS-FACTORIAL PXRE reporter, mRNA; actives raise or lower the signal. A digest of the protocol: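 Cells: HepG2, transiently transfected reporter units under cis promoter control. Exposure: 24 h. Detection: reporter mRNA via RT-PCR/CE fluorescence; bidirectional fitting, DMSO-referenced.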

The nature of experiment [3]: ATG_PPRE_CIS: Attagene CIS-FACTORIAL HepG2 Assay for human Peroxisome Proliferator-activated Response Element (PPRE) (AID 2282958). The settings on record: HepG2 PPRE cis-element reporter, Attagene transcription factor profiling; actives raise or lower the signal. Summed up:
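Transcript-level reporter induction in transfected HepG2 cells after 24 h chemical exposure, quantified by fluorescence from RT-PCR products separated by capillary electrophoresis.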

Experiment [4] can be described thus: ATG_RORE_CIS: Attagene CIS-FACTORIAL HepG2 Assay for human RAR-related Orphan Receptor Element (RORE) (AID 2282959). The settings on record: HepG2 Attagene cis-factorial RORE reporter, mRNA; actives raise or lower the signal. Summed up: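 Multiplexed reporter assay measuring mRNA induction from a cis promoter element in transiently transfected HepG2 cells after 24 h treatment. Detection via RT-PCR and capillary electrophoresis fluorescence; DMSO serves as baseline.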

A short description of experiment [5]: ATG_Sox_CIS: Attagene CIS-FACTORIAL HepG2 Assay for human SRY-box transcription factor (SOX) (AID 2282960). The settings on record: HepG2 Attagene cis-factorial SOX reporter, mRNA; actives raise or lower the signal. A digest of the protocol:
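Cells were transfected with reporter constructs under cis-regulatory promoters, then exposed to chemicals for 24 h. Reporter transcripts were quantified by fluorescence after RT-PCR and capillary electrophoresis; activity was fitted in both directions against DMSO.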

The target of experiment [6] is Transcription factor Sp1 (Homo sapiens) (UniProt P08047). The experiment can be described thus: ATG_Sp1_CIS: Attagene CIS-FACTORIAL HepG2 Assay for human Specificity Protein 1 (Sp1) (AID 2282961). The settings on record: HepG2 Sp1 cis-reporter transcription, actives raise or lower the signal. Summed up:
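Measures mRNA induction of an Sp1-linked reporter in HepG2 cells 24 h post-dosing. Multiplexed reporters read by RT-PCR and capillary electrophoresis; DMSO serves as negative control and baseline.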

A short description of experiment [7]: ATG_SREBP_CIS: Attagene CIS-FACTORIAL HepG2 Assay for human Sterol Regulatory Element Binding (SREBP) (AID 2282962). The settings on record: HepG2 Attagene cis-factorial SREBP reporter, mRNA; actives raise or lower the signal. Summed up: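 Twenty-four hours after chemical dosing of transfected HepG2 cultures, reporter RNA was converted to cDNA, amplified, end-labelled with 6-FAM and resolved by capillary electrophoresis. Responses were fitted relative to DMSO.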

Experiment [8] concerns the target Signal transducer and activator of transcription 3 (Homo sapiens) (UniProt P40763). The experiment can be described thus: ATG_STAT3_CIS: Attagene CIS-FACTORIAL HepG2 Assay for human Signal Transducer and Activator of Transcription 3 (STAT3) (AID 2282963). As to conditions: HepG2, Attagene cis-factorial STAT3 reporter transcription; actives raise or lower the signal. A digest of the protocol:
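Values derive from bidirectional fits relative to DMSO of reporter mRNA levels, measured by RT-PCR with capillary electrophoresis, in HepG2 cells carrying transiently transfected cis-regulated reporter units and exposed 24 h.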

Experiment [9] can be described thus: ATG_TA_CIS: Attagene CIS-FACTORIAL HepG2 Assay for human TA Basal Promoter (AID 2282964). The settings on record: HepG2 Attagene CIS-factorial TA basal promoter reporter; actives raise or lower the signal. Summed up:
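Background-control readout: TA basal promoter reporter mRNA, fitted in both directions relative to DMSO. Measured by RT-PCR and capillary electrophoresis 24 hours after treating HepG2 human liver cells transiently carrying multiplexed cis-regulated reporter constructs.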

Experiment [10] can be described thus: ATG_TCF_b_cat_CIS: Attagene CIS-FACTORIAL HepG2 Assay for human T-Cell-Factor with beta-catenin (TCF/b-cat) (AID 2282965). As to conditions: HepG2 TCF/beta-catenin cis-reporter transcription, actives raise or lower the signal. Summed up:
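Cells of the HepG2 line carry transiently transfected reporter units whose promoters respond to endogenous factors. Twenty-four hours post-dosing, reporter mRNA induction is measured by fluorescent RT-PCR and capillary electrophoresis, with DMSO as baseline.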

A short description of experiment [11]: ATG_TAL_CIS: Attagene CIS-FACTORIAL HepG2 Assay for human TAL Basal Promoter (AID 2282966).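 Also: background control endpoint measuring basal TAL promoter reporter mRNA not a specific factor.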 As to conditions: HepG2 Attagene cis-factorial TAL promoter reporter; actives raise or lower the signal. A digest of the protocol:
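RT-PCR plus capillary electrophoresis quantifies reporter mRNA induction in transiently transfected HepG2 cells after 24 h chemical treatment. DMSO serves as negative control and baseline for bidirectional fitting.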

Experiment [12] in a line: ATG_TGFb_CIS: Attagene CIS-FACTORIAL HepG2 Assay for human Transforming Growth Factor (TGF) (AID 2282967). As to conditions: HepG2 Attagene CIS TGFb reporter, mRNA transcription; actives raise or lower the signal. A digest of the protocol:
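Endogenous TGFB1-linked transcription factor activity read as reporter mRNA via RT-PCR and capillary electrophoresis, 24 h after dosing transiently transfected HepG2 cells. Gain or loss of signal fitted relative to DMSO.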

A short description of experiment [13]: ATG_VDRE_CIS: Attagene CIS-FACTORIAL HepG2 Assay for human Vitamin D Receptor Element (VDRE) (AID 2282968). The settings on record: HepG2 VDRE cis-reporter transcription, actives raise or lower the signal. Summed up:
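Cell-based multiplexed reporter format in human liver HepG2 cells, 24 h post-dose. Fluorescence from capillary electrophoresis of reporter cDNA gives the signal, with DMSO as negative control and baseline.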

The target of experiment [14] is Estrogen receptor (Homo sapiens) (UniProt P03372). The experiment can be described thus: ATG_ERa_TRANS: Attagene TRANS-FACTORIAL HepG2 Assay for human Estrogen Receptor alpha (ERa) (AID 2282970; active = hit-call score of the fitted dose curve at least 0.9, where 1 is the maximum). The settings on record: HepG2 Attagene TRANS ERa GAL4 reporter, mRNA. Summed up: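 Cells: HepG2, transiently transfected. Construct: GAL4-UAS reporter units regulated by exogenous NR-Gal4 chimeras. Time: 24 h. Detection: reporter mRNA by RT-PCR, capillary electrophoresis, fluorescence. Baseline: DMSO, upward fitting.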
Chain of Estrogen receptor (Homo sapiens) (P03372 whole entry, looked up, the tested form may be a part): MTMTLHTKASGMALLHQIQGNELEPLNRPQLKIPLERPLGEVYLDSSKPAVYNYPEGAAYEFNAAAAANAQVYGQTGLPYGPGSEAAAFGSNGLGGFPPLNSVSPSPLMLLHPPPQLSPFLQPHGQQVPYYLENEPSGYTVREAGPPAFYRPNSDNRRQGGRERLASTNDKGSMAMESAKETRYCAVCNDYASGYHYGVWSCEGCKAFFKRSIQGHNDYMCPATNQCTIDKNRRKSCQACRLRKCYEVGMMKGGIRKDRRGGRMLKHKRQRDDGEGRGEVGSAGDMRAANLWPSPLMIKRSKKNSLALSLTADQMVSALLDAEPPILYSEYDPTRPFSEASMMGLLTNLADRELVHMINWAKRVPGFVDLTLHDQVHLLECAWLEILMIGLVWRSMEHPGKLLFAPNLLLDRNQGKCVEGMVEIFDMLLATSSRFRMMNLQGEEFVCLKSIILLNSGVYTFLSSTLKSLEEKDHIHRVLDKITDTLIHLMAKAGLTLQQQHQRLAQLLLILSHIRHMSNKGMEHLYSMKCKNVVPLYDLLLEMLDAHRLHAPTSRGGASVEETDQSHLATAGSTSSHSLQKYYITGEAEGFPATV

Experiment [15] addresses X-box-binding protein 1 (Homo sapiens) (UniProt P17861). The experiment can be described thus: ATG_Xbp1_CIS: Attagene CIS-FACTORIAL HepG2 Assay for human X-box Binding Protein 1 (XBP1) (AID 2282972). The settings on record: HepG2 XBP1 cis-element reporter, Attagene multiplex; actives raise or lower the signal. Summed up:
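After a 24-hour chemical exposure of HepG2 cells carrying cis-regulated reporters, reporter mRNA levels are assessed. Quantification uses RT-PCR, 6-FAM labelling and capillary electrophoresis. Gain- or loss-of-signal is fitted against DMSO.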

A short description of experiment [16]: ATG_M_19_TRANS: Attagene TRANS-FACTORIAL HepG2 Assay for M19 Transcription Factor (Internal Marker) (AID 2282974; active = hit-call score of the fitted dose curve at least 0.9, where 1 is the maximum). The settings on record: HepG2 Attagene TRANS-FACTORIAL M19 internal marker reporter. A digest of the protocol: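 After transfection of HepG2 with GAL4-UAS-driven reporter constructs, cells are dosed for 24 h. Total RNA is reverse-transcribed, reporter sequences PCR-amplified and labelled, then HpaI-digested and sized by capillary electrophoresis.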

The nature of experiment [17]: ATG_GAL4_TRANS: Attagene TRANS-FACTORIAL HepG2 Assay for GAL4 (Internal Marker) (AID 2282976; active = hit-call score of the fitted dose curve at least 0.9, where 1 is the maximum). The settings on record: HepG2 Attagene TRANS GAL4 internal marker reporter. A digest of the protocol: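 In transfected human HepG2 liver cells dosed 24 h, GAL4 reporter mRNA serves as a baseline marker. Detection by RT-PCR with fluorescent capillary electrophoresis, activity fitted upward relative to DMSO.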

Experiment [18] can be described thus: ATG_PBREM_CIS: Attagene CIS-FACTORIAL HepG2 Assay for human Phenobarbital-responsive Enhancer Module (PBREM) (AID 2282955). The settings on record: HepG2 PBREM cis-reporter, Attagene multiplexed transcription; actives raise or lower the signal. Summed up:
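HepG2, transient MRTU transfection, 24 h dosing; RNA → oligo(dT) RT → PCR → 6-FAM extension → HpaI → CE. Bidirectional fit vs DMSO.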

Records with an inconclusive call do not appear. Activity calls are given as the source filed them. The calls were made as follows, unless noted: active = hit-call score of the fitted dose curve at least 0.9, where 1 is the maximum; inactive = score below 0.9.

Chain of Paired box protein Pax-6 (Homo sapiens) (P26367 whole entry, looked up): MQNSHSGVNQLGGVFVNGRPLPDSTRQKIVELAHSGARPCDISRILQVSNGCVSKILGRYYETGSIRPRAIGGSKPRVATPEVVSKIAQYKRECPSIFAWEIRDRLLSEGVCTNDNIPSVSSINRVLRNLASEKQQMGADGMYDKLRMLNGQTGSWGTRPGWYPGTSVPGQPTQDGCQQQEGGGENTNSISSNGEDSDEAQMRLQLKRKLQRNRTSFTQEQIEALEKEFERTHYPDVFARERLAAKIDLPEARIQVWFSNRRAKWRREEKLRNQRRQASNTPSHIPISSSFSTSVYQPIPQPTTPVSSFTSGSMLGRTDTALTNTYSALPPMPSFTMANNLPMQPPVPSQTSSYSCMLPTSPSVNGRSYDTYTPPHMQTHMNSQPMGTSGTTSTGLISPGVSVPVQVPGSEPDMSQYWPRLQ
Chain of Signal transducer and activator of transcription 3 (Homo sapiens) (P40763 whole entry, looked up): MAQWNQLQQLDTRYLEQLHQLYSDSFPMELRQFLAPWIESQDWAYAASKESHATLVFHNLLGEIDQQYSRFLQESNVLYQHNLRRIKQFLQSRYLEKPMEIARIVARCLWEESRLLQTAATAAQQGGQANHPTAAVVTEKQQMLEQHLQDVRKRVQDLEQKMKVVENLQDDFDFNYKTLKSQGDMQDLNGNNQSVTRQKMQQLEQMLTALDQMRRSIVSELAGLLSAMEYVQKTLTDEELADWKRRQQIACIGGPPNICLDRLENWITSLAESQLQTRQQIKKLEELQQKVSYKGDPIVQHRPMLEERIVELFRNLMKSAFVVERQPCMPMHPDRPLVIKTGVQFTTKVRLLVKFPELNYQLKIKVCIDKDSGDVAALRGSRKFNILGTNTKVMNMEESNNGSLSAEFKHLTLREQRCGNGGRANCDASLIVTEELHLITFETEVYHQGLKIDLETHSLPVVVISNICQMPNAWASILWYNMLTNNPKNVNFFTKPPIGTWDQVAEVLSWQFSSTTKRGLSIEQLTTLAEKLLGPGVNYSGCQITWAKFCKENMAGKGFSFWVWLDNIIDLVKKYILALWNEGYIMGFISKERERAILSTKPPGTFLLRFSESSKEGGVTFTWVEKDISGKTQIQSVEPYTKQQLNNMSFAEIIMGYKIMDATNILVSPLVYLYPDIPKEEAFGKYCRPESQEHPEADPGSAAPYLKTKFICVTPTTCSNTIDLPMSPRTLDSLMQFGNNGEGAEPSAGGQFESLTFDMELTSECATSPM
Chain of Transcription factor Sp1 (Homo sapiens) (P08047 whole entry, looked up): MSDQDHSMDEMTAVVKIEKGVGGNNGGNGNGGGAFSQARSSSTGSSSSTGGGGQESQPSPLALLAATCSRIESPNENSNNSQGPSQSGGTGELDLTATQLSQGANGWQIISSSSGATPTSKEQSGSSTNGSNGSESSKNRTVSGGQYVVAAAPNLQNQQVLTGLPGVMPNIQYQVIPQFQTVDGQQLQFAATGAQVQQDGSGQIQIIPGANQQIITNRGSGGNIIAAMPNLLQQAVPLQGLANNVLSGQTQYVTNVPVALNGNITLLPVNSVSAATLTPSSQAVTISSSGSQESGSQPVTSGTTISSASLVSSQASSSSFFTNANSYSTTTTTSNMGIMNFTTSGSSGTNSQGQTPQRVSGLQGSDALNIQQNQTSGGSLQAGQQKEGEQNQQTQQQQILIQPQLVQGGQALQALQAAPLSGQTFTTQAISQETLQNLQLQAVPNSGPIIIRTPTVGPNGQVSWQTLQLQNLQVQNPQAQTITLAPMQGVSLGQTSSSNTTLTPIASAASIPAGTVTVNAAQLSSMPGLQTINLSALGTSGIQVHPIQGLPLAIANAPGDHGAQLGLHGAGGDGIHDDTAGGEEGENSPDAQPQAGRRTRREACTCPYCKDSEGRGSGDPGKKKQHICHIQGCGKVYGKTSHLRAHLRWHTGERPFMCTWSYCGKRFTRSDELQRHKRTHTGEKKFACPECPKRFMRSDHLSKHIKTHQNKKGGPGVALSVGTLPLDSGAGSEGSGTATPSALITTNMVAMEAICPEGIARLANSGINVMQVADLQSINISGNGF
Chain of X-box-binding protein 1 (Homo sapiens) (P17861 whole entry, looked up): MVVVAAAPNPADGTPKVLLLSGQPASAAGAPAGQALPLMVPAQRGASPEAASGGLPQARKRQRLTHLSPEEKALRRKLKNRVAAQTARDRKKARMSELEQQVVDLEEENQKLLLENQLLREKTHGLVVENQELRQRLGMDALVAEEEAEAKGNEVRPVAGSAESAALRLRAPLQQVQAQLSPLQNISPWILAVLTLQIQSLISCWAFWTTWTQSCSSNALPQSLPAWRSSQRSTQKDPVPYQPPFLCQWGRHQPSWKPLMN

Broadly, the AC50 is the concentration giving half of the maximal activity seen. As for `Cc1cc(C)c(C=O)c(C)c1`, the result in [1], in [3], in experiment [4], in [5], in [6] and in experiment [7] was inactive. In addition, the compound was called inactive in experiment [8], in [9], in experiment [10], in experiment [11], in experiment [12] and in experiment [14]. Besides, the result in experiment [15], in [16] and in experiment [17] was inactive. Further, the results for the AC50 in experiment [2] and in [13] were 1.61 µM (active) and 3.24 µM (active), respectively.
For `CCCC=C(C=O)CC`, the outcome in [18], in experiment [4], in [5], in [6], in experiment [7] and in experiment [8] was inactive. For the same compound, the outcome in experiment [10], in [11], in experiment [12], in experiment [14], in [15] and in experiment [16] was inactive. Further, the AC50 in experiment [2] is 7.92 µM (active).
`CCCCC/C=C\C/C=C\CCCCCCCC(=O)O`: the AC50 in [1] is 133 µM (active); in experiment [2], 64.1 µM (active); in experiment [3], 35.1 µM (active); in experiment [4] it was 39.6 µM (active); in [9], 100 µM (active); in experiment [11] it was 100 µM (active). Moreover, the AC50 in experiment [15] was 147 µM (active). The compound was classed as inactive in experiment [5], in experiment [6], in [7], in [8], in experiment [10] and in [12]. The result in experiment [13], in experiment [14] and in [16] was inactive.
On to `CCCCCCCCCCCCCC(=O)OC(C)C`, for which the call in experiment [1], in [2], in experiment [3], in [4], in [5] and in experiment [6] was inactive. The compound was called inactive in experiment [7], in [8], in [9], in experiment [10], in [11] and in experiment [12]. In addition, the compound was classed as inactive in [13], in [14], in [16] and in experiment [17].
